Experimental data published in PubChem BioAssay (NCI).
Compounds without any hit were thinned out: in the full panel of roughly 83,000, 20% have a hit.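 The test compound was applied at a single concentration to cells in 96-well plates for 48 hours, and percent growth was recorded.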 The source made the active and inactive calls. The calls were made as follows: active = growth percent below 10; inactive = the rest.

These molecules were tested on SR leukemia (assay: NCI-60 one-dose screen, 48 h (100 = growth as untreated, 0 = no growth, -100 = all killed)). Conditions: 10 µM.

Compound | growth
O=S(=O)(Nc1ncccn1)c1ccc(-n2c(-c3ccccc3)nc(-c3ccccc3)c2-c2ccccc2)cc1 | 81.8% (inactive)
COc1ccc(-c2cc(-c3cc(C(=O)c4ccccc4)n4ccc(C)cc34)nc(N)c2C#N)cc1 | 86.7% (inactive)
N#Cc1ccc(NC(=O)CSc2ccc(-c3ccc(Br)cc3)nn2)cc1 | 46.6% (inactive)
CCCn1c(O)c(N=Nc2nc(-c3cc4ccccc4oc3=O)cs2)c2cc(Br)ccc21 | 101% (inactive)
COc1cc2oc(-c3cccc(C(=O)Nc4ccc(Cl)cc4)c3)cc(=O)c2c(OCCNC(=O)CNC(=O)OC(C)(C)C)c1OC | 37.5% (inactive)
CCCCOc1ccc(Nc2nc3ccccc3nc2Nc2ccc(OCCCC)cc2)cc1 | 80.1% (inactive)
COc1cc(NC(=O)CSc2nnc(-c3ccc4nc(-c5ccc(Cl)cc5)[nH]c4c3)o2)cc(OC)c1OC | 48% (inactive)
O=C(NO)c1ccc(CNC(=O)[C@H]2Cc3c([nH]c4ccccc34)[C@H](c3ccc(Cl)cc3)N2)cc1 | 17.2% (inactive)
N#Cc1c(NC(=O)c2ccc(C(F)(F)F)c(Cl)c2)sc2c1CCC(=O)C2 | -11.8% (active)
O=C(Cc1ccc2c(c1)CN(C1CCC(=O)NC1=O)C2=O)NCc1cccc2ccccc12 (configuration not stated) | 13.6% (inactive)
CCOC(=O)CNC(=O)CN(Cc1ccccc1)C(=O)[C@@]1(C)CCC[C@]2(C)[C@H]3C[C@H]4C(C(C)C)=C[C@]3(CC[C@H]21)[C@@H]1C(=O)OC(=O)[C@@H]14 | 4.44% (active)
O=C(NCCCCCCCCCC[P+](c1ccccc1)(c1ccccc1)c1ccccc1)c1ccc(-n2nc(-c3ccccc3O)nc2-c2ccccc2O)cc1 | 1.87% (active)
